Screen size: about 360,000 compounds; about 2,600 (0.72%) were called active.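 The calls were made as follows: active = inhibition of the luminescence signal of 40% or more relative to plate controls, in a single-dose primary screen at 18.75 µM; inactive = the rest.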 The sample as a whole holds a higher share of actives than the screen did.
test: HIF-2a reporter inhibitors, primary screen, luminescence, 786-0 RCC cells (AID 624352); settings: 786-0 RCC cells HIF-2a reporter, luciferase luminescence, overnight; at 18.8 µM; stronger effect = higher value

| SMILES | inhibition |
| --- | --- |
| Cc1cc(NS(=O)(=O)c2ccc(NC(=S)NC(=O)c3ccc(F)cc3Cl)cc2)no1 | 21.4% (inactive) |
| O=C(CSc1c2c(nc3ccc(Cl)cc13)CCCC2)NCc1ccco1 | 17.8% (inactive) |
| Cc1ccc(S(=O)(=O)N(C)CC(=O)N2CCc3ccccc32)cc1 | -0.159% (inactive) |
| CCc1cccc(NC(=O)CCCN2C(=O)C(c3ccccc3)Oc3cccnc32)c1 (stereo not drawn) | 9.51% (inactive) |
| CCCc1cc(-c2n[nH]c(=S)n2CC)c2ccccc2n1 | 25.6% (inactive) |
| Cc1cc(NC(=O)COc2ccccc2C#N)no1 | -198% (inactive) |
| Cc1nn(-c2ccccc2)c(=O)c2noc(C)c12 | 3.29% (inactive) |
| CSc1nc(-c2ccccc2)nc(C(Cl)Cl)n1 | 77.8% (active) |
| OCCC#Cc1ccc(N2C(c3ccsc3)=Cc3ccc(F)cc3C2c2c[nH]c3ccccc23)cc1 (stereo not drawn) | -21.5% (inactive) |
| CCCN(CC(=O)Nc1ccccc1OC)C(=O)CCC(=O)c1ccc(F)cc1 | -7.63% (inactive) |
| COc1ccccc1CNC(=O)COc1ccc(C)nc1[N+](=O)[O-] | -1.54% (inactive) |
| Cc1[nH]c2ccc(S(N)(=O)=O)cc2c1C | 11.6% (inactive) |
| CC(=O)Nc1ccc(C(=O)CSc2nnc(Cc3ccccc3)o2)cc1 | -43.3% (inactive) |
| Cc1cc(C)cc(N(CC(=O)NCCSCc2ccco2)S(C)(=O)=O)c1 | 15.8% (inactive) |
| Brc1ccc(CN2CC[C@H]3C=CCc4cccc(c43)C2)cc1 | 11.8% (inactive) |
| COc1ccc(OC)c(-c2c(=O)n(OCc3ccccc3Br)c3ccccc3[n+]2[O-])c1 | 23.8% (inactive) |
| CN1OC[C@@H]2CN(S(=O)(=O)c3cccc(C(F)(F)F)c3)[C@H](c3ccc(-c4cc5ccccc5o4)cc3)C[C@@H]21 | 50.8% (active) |
| Cc1cc(Cl)c(S(=O)(=O)Nc2ccc3c(c2)OCCO3)cc1OCC(N)=O | 43.7% (active) |
| COc1cccc2c(O)cc(=O)n(C)c12 | 19.6% (inactive) |
| COc1ccc2c(c1)c(=Cc1ccc(N(C)C)cc1)c1cc(-c3ccccc3)[n+](C)n12 | 88.2% (active) |
| Cn1c(=O)c2sccc2n(Cc2ccc(Br)cc2)c1=O | 13.3% (inactive) |
| COc1cc(/C=N/NC(=O)Nc2ccccc2)ccc1OCCOc1ccccc1C | -9.55% (inactive) |
| Cc1ccc(CCCOC(=O)C[N+]2(C)CCCCC2)cc1 | 1.23% (inactive) |
| Cc1csc(NC(=O)CSc2ccc(-c3ccc(F)cc3)nn2)n1 | -4.55% (inactive) |

| SMILES | inhibition |
| --- | --- |
| COc1ccc(C(=O)/C=C/c2ccc(-c3ccccc3)cc2)cc1CSCC(=O)O | 67.7% (active) |
| COc1cccc(-c2coc3cc4oc(=O)c(CC(=O)O)c(C)c4cc23)c1 | -58% (inactive) |
| CC(C)OCCCNC(=S)N1CCC(C(=O)c2ccc3c(c2)OCCO3)CC1 | -5.91% (inactive) |
| CCC/C(O)=C1\C(=O)CC(C)(C)CC1=Nc1ccccc1OC | 10% (inactive) |
| COc1ccc(Br)cc1S(=O)(=O)N1CCN=C1C | 13.2% (inactive) |
| O=C1CN(C(=O)c2cc(F)cc(F)c2)c2ccccc2N1 | 11.9% (inactive) |
| Cc1cccc(N2Cc3ccccc3C2=NC(=O)c2ccc(Cl)nc2)c1 | -92.3% (inactive) |
| CC(C)(C)C(=O)NC(NC(=S)Nc1ccc(S(N)(=O)=O)cc1)C(Cl)(Cl)Cl (stereo not drawn) | 5.45% (inactive) |
| CCC(C)(C)c1ccc(Oc2ccc(NC(=O)COC(=O)C3=COCCO3)cc2)cc1 | 82.3% (active) |
| O=C(CCC(=O)NNc1nc2ccccc2c2nc(-c3ccccc3)nn12)NCCCN1CCCC1=O | -19.4% (inactive) |
| CCCSC(=S)NC1CCS(=O)(=O)C1 (stereo not drawn) | 41.3% (active) |
| COc1cc(C=NC2CCCCC2)ccc1O | 2.1% (inactive) |
| Cc1ccc(CN(C(=O)c2sc3ccccc3c2Cl)C2CCS(=O)(=O)C2)cc1 (stereo not drawn) | 32% (inactive) |
| C#CCNc1nc(C(C)C)nc2c1nnn2Cc1ccccc1F | 4.59% (inactive) |
| COC(=O)c1sccc1NC(=O)CSc1ccccc1NS(=O)(=O)c1cc(Cl)ccc1Cl | 7.65% (inactive) |
| CCc1ccc(-n2c(=S)sc3c(=O)n(-c4ccccc4OC)c(=S)[nH]c32)cc1 | 8.96% (inactive) |
| O=C(COC(=O)CN1C(=O)C2CCCCC2C1=O)Nc1ccc(F)c(F)c1F (stereo not drawn) | 15.9% (inactive) |
| O=c1cc(C(F)(F)F)[nH]c(=O)n1C1CCCCC1 | 3.85% (inactive) |
| Cc1ccc(CS(=O)(=O)c2ncc(Cl)c(C(=O)Nc3nnc(C)s3)n2)cc1 | 94.4% (active) |
| CCc1ccc(CNC(=O)C2CCN(c3nnc(C)c4c(C)n(-c5ccc(C)cc5)nc34)CC2)cc1 | 54.1% (active) |
| C[C@H]1CN([C@@H](C)CO)C(=O)CCCn2cc(nn2)CO[C@@H]1CN(C)S(=O)(=O)c1cccs1 | 6.28% (inactive) |
| Cc1ccc(OCCCC(=O)Nc2ccc3c(c2)OCCO3)cc1 | 1.79% (inactive) |
| Cc1cccc(-n2ncc(Cl)c(Cl)c2=O)c1 | 84.5% (active) |
| N#C/C(=C(\O)C(F)(F)F)c1nnc2n1CCCCC2 | 19.1% (inactive) |

| SMILES | inhibition |
| --- | --- |
| C[C@H](CO)N1C[C@H](C)[C@@H](CN(C)C(=O)c2cccc(F)c2)Oc2cc(-c3cncnc3)ccc2S1(=O)=O | 9.48% (inactive) |
| CCN(CC(=O)Nc1c(F)cccc1F)C(=O)c1ccc(-c2ccc(C(C)=O)cc2)o1 | -53.4% (inactive) |
| CCOC(=O)c1c(C)[nH]c2c1-c1ccccc1C(=O)C2=O | 96.1% (active) |
| Cc1ccc(OCC(=O)NC(C)c2ccccc2)c([N+](=O)[O-])n1 (stereo not drawn) | 17.9% (inactive) |
| C/C(N)=C(/C#N)C(=O)COC(=O)C1CCN(C(=O)c2ccc(Cl)cc2)CC1 | 8.64% (inactive) |
| CCOc1ccc(CNC(=O)C2CCCN(c3nnc(C)c4c(C)n(-c5ccccc5)nc34)C2)cc1 (stereo not drawn) | 40.7% (active) |
| CN(C)S(=O)(=O)c1ccc(Oc2ccc(S(=O)(=O)N(C)C)cc2)cc1 | 0.813% (inactive) |
| Cc1c(CCC(=O)O)c(=O)oc2cc3occ(-c4ccccc4)c3cc12 | 63.2% (active) |
| CCCOc1ccc(C(=O)C(CCC(CNCC)C(=O)c2ccc(OCCC)cc2)CNCC)cc1 (stereo not drawn) | 98.1% (active) |
| Cc1ccc(C(=O)Nc2c(-c3ccccc3)[nH][nH]c2=O)cc1 | -3.55% (inactive) |
| COc1ccccc1C(=O)c1ccccc1C(=O)c1ccccc1 | 12% (inactive) |
| OCCNCCCCOc1ccccc1F | -0.6% (inactive) |
| COc1ccc(CC(N)c2csc(NC(=O)NC(c3ccccc3)c3ccccc3)n2)cc1 (stereo not drawn) | 4.75% (inactive) |
| Cc1sc2ccccc2c1CNC[C@H]1O[C@@H](n2ccc(=O)[nH]c2=O)[C@H](O)[C@@H]1O | 11.7% (inactive) |
| COCCNC(=S)Nc1cc(S(=O)(=O)N2CCOCC2)ccc1N1CCCCC1 | 11.9% (inactive) |
| CC(C)CCOc1ccc(C(=O)C[N+]2(C)CCOCC2)cc1 | 12.3% (inactive) |
| c1c2c(cc3sc(N4CCCCC4)nc13)OCCO2 | 70.3% (active) |
| CCOC(=O)c1c(C)nn(-c2ncccc2NC(=O)CCC(=O)O)c1C | 11.8% (inactive) |
| CN(C)S(=O)(=O)c1cc(NC(=O)CN2C(=O)NC3(CCCc4ccccc43)C2=O)ccc1Cl (stereo not drawn) | 12.2% (inactive) |
| CCOC(=O)C1(Cc2ccccc2C)CCCN(C(=O)c2ccc(COC)o2)C1 (stereo not drawn) | -190% (inactive) |
| COc1cc(SC)ccc1C(=O)Nc1nc(C)cs1 | 77.6% (active) |
| COc1ccc(C)cc1-n1nnnc1SCC(=O)c1cc(C)n(Cc2ccco2)c1C | -49.1% (inactive) |
| Cc1ccc(SCCC(=O)NC(C(C)C)C(C)C)cc1 | 23.2% (inactive) |
| CCN1CCN(C(=O)c2cc3cc4ccc(OC)cc4nc3s2)CC1 | -78.9% (inactive) |

| SMILES | inhibition |
| --- | --- |
| CS(=O)(=O)N(Cc1ccc(Cl)cc1)c1ccc(C(=O)NCCSCc2ccco2)cc1 | 43.2% (active) |
| O=C(NC(=S)N1CCN(Cc2ccccc2)CC1)c1ccccc1 | 3.06% (inactive) |
| CCc1ccc(CNC(=O)C2CCCN(c3nc4ccccc4o3)C2)cc1 (stereo not drawn) | 12.9% (inactive) |
| O=C(Nc1ccc2c(c1)OCO2)C1CC(c2c(F)cccc2Cl)=NO1 (stereo not drawn) | -228% (inactive) |
| Cc1ccc(NC(=O)CCN2C(=O)c3ccccc3C2=O)cc1C | -6.43% (inactive) |
| S=C(c1ccc(-c2ccccc2)o1)N1CCCCC1 | -291% (inactive) |
| Cc1ccc2nc(-c3ccc(Br)cc3)cn2c1 | 40.6% (active) |
| COc1ccc(C(=O)/C=C/Nc2ccccn2)cc1 | 51.6% (active) |
| COc1ccc(NC(=O)C2C3C=CC(C3)C2C(=O)NCc2ccccn2)c(OC)c1 (stereo not drawn) | 10.9% (inactive) |
| COc1ccccc1CN1CC(C(=O)NCCc2cn[nH]c2)CCC1=O (stereo not drawn) | 11.7% (inactive) |
| CN(CCc1ccccc1)C(=O)c1cccc(NC(=O)Cc2cccc(NC(=O)C3CCCN(C(=O)CCc4ccccc4)C3)c2)c1 (stereo not drawn) | 1.76% (inactive) |
| O=[N+]([O-])c1ccc(C=Nc2ccc(Cl)cc2Cl)s1 | -3.51% (inactive) |
| C[C@]12c3[nH]c4ccc(Cl)cc4c3CCN1C(=O)[C@@H](CC(=O)NCCCn1ccnc1)C[C@@H]2C(=O)N1CCOCC1 | 6.91% (inactive) |
| O=C(NCc1cccnc1)C12CC3CC(CC(C3)C1)C2 | 21.4% (inactive) |
| Cc1ccc(-c2cnc(NC(=O)CCC(=O)N(C)Cc3ccccc3)n2C)cc1 | -43.9% (inactive) |
| Cc1cc(-c2n[nH]c(=S)n2/N=C/C(Br)=C/c2ccccc2)n[nH]1 | 87% (active) |
| COCCN(C(=O)CCC(=O)Nc1nccs1)C(C(=O)NC(C)(C)C)c1ccc(Cl)cc1 (stereo not drawn) | 5.58% (inactive) |
| O=C(OC1CCOC1=O)c1cccc(S(=O)(=O)Nc2ccc(F)cc2)c1 (stereo not drawn) | 14.8% (inactive) |
| CCOCCc1c(O)nc(SCC(=O)NCc2ccco2)[nH]c1=O | 11% (inactive) |
| CC(C)(C)c1ccc(Oc2ccc(N)cc2)cc1 | 94.1% (active) |
| CO/N=C/CC(=O)c1ccc(OC)cc1 | -11.6% (inactive) |

Source: PubChem BioAssay AID624352 (Sanford-Burnham Center for Chemical Genomics, 2012)
